Rab9 prom act: activators of Rab9 promoter; hit rate 2.8% among 320,000; Huh7 Rab9 promoter-luciferase reporter, luminescence, 24 h; AID 485297; Potency, µM (doses to about 9.22 µM), for the others: at the top dose activation, negative = inhibition, most hits filed as activators; also: % of control where 0% means no effect; nearly all actives have a fitted effect of over 60% in size
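Stable Rab9-luc Huh7, 1500 cells/well, 2 h settle; cmpd in DMSO, 24 h, 37 °C/5% CO2; luciferase reagent 10 min RT; luminescence.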
NPC1 prom act: NPC1 promoter activation; Huh7 NPC1 promoter luciferase reporter, 24 h; Potency, µM (titrated, usually from 9.22 µM), for inactives: at the highest dose activation, actives largely listed as activators; hit rate 2.4% among 320,000; also: % of control where 0% means no effect; nearly all actives have a fitted effect of over 60% in size
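Stably transfected Huh7 (NPC1 promoter→luciferase), 1500 cells/well in Opti-MEM + 10% FBS, 2 h settle, then compound 24 h at 37 °C. Luminescence after 10 min with Amplite reagent.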
ELG1 genotoxic: genotoxicity induction in ELG1-luciferase HEK293T cells; HEK293T ELG1-luciferase reporter, luminescence, 16 h; hit rate 1.3% among 330,000; Potency, µM (top dose mostly 46 µM), for inactives: at the highest dose activity change, positive = activation, hits mostly activators; also: % of control where 0% means no effect; nearly all actives have a fitted effect of over 60% in size
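Step 1: seed 2,000 HEK293T ELG1-luciferase cells per well. Step 2: add compound or DMSO, incubate 16 hr at 37 °C. Step 3: ONE-Glo, 30 min at room temperature, read luminescence.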
SMN2 splice up: enhancers of SMN2 splice variant expression | Potency, µM (doses to about 46.1 µM), for inactives: top-dose activity change, positive = activation, hits mostly activators | HEK293 SMN2-luciferase splicing reporter, luminescence, 30-36 h | hit rate 2.8% among 210,000 | AID 1458; also: % of control where 0% means no effect; nearly all actives have a fitted effect of over 55% in size
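HEK293 cells carry an SMN2 minigene-luciferase reporter in which exon 7 inclusion puts luciferase in frame. Cells were seeded at 2000 cells/well, attached for 10-12 hours, then exposed to compounds for 30-36 hours at 37C before ONE-Glo luminescence.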
ELG1 repair inh: blocks ELG1-dependent DNA repair in HEK293T cells. HEK293T ELG1-luciferase reporter, luminescence, 16 h; DNA damage induced by 5-fluorouridine. Potency, µM (top dose mostly 46.1 µM), without a hit: at the top dose activity change, negative = inhibition, actives largely listed as inhibitors. hit rate 2.3% among 330,000; also: % is scaled to controls: 0 for no effect and ±100 for the full control effect; nearly all actives have a fitted effect of over 55% in size
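In this reporter screen, reduction of luminescence relative to DMSO vehicle indicated activity. Compounds and 5-fluorouridine were added together to 2,000 cells per well, incubated for 16 hr at 37 °C, then developed with ONE-Glo.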
FLuc counter: counter-screen for miR-21 project: firefly luciferase inhibitors or activators; hit rate 6.9% among 360,000; Potency, µM (series often up to 57.5 µM), inactives show at the top dose activity change, negative = inhibition, hits mostly inhibitors; purified FLuc, Km substrates, luminescence inhibition; P08659; AID 588342;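 also: plate controls were vehicle for no effect and reference inhibitor for full effect; nearly all actives have a fitted effect of over 55% in size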
Target sequence (P08659 whole entry, looked up): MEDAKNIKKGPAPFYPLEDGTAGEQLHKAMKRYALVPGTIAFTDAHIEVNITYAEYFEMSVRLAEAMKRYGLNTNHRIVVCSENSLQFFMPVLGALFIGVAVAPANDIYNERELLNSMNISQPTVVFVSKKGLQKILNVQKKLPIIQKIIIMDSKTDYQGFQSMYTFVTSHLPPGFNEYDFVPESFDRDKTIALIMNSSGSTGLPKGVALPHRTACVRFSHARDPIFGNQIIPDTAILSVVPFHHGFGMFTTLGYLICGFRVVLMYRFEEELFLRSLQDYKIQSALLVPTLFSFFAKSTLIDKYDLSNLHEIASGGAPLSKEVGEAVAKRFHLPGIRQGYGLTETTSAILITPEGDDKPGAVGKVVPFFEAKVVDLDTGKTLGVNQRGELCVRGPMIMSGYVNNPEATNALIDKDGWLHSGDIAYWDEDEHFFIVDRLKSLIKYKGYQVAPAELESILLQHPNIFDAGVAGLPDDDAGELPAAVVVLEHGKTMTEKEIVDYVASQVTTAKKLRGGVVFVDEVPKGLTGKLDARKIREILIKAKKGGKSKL
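Purified P. pyralis luciferase (10nM final) with 10uM D-luciferin and 10uM ATP (Km levels) in 50mM Tris acetate pH 7.5, 10mM Mg acetate, 0.01% Tween-20, 0.05% BSA; qHTS 6-point titration, ~60 µM downward; luminescence read.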
* = called active by the depositor; ? = inconclusive; · = no result shown; [ ] = dose if it differs, or a comment. An excerpt weighted towards active compounds, which were near 9.4% of everything screened. Calls follow the shape of the dose curve; as a rule, active = well fitted curve in the direction sought with a large enough effect; inconclusive = small, poorly fitted or top-dose-only effect, or another doubt; inactive = no such curve, though single readings can be large; an effect the other way counts as inactive or inconclusive. Potency is read from the fitted curve at half-maximal effect.

SMILES	Rab9 prom act	NPC1 prom act	ELG1 genotoxic	SMN2 splice up	ELG1 repair inh	FLuc counter
CCOc1ccc(NC(=O)CSc2nnc(-c3ccco3)n2C)cc1	3%	-2%	9%	-31%	-18%	-3%
CCOc1cc(N2CCOCC2)c(OCC)cc1NC(=O)c1ccc(OCc2c(C)noc2C)c(OC)c1	-6%	-2%	-2%	2%	5.8µM*	-2%
CCOc1ccc(Nc2nc(Cc3nnc(SCC(=O)O)o3)cs2)cc1	4%	13%	-4%	4%	25%	8.5µM*
Cc1ccc(NC(=O)N2CCN(c3nnc(C)c4c(C)n(-c5ccc(Cl)cc5)nc34)CC2)c(C)c1	·	·	·	·	·	-8%
CS(=O)(=O)Nc1ccc(Nc2c3ccccc3nc3ccccc23)cc1	·	·	·	5%[9.22 µM]	·	·
O=C(Nc1nc2ccccc2n1CCN1CCOCC1)c1ccccc1	6%	1%	-10%	·	?	-12%
O=C(c1cc(-c2cccc(Cl)c2)on1)N1CCCCC1	·	·	·	10%	·	21µM*
O=C1N[C@@H](c2ccccc2)COC(=O)[C@@H](Cc2ccc(F)cc2)CC/C=C/C[C@H]1CC(=O)N(CCO)Cc1ccccc1	·	·	-12%	·	15µM*	·
O=C(NC1CCCCC1)N1CCc2ccccc21	?	?	15µM*	13µM*	?	19µM*
N#C/C(=N\Nc1ccc(Cl)cc1)C(=N)N1CCCCC1	·	0.4µM*	5%	?	?	1.7µM*
O=C(Nc1cccnc1)c1ccc(Cl)c(Cl)c1	4%	-2%	10%	·	?	?
CCOC(=O)N1CCC(NC(=O)c2cc(-c3ccc(OC)cc3)nc3ccccc23)CC1	10%	-1%	-4%	·	-3%	4.8µM*
COC(=O)CSc1cnc2ccccc2n1	·	·	·	-13%	·	-2%
CCCOc1ccccc1C(=O)Nc1ccc(-c2nc3ccc(C)cc3s2)cc1	·	·	·	13µM*	·	4.8µM*
Cc1ccc2nc(N/N=C/c3ccco3)cc(C)c2c1	2.5µM*	2.8µM*	9%	·	?	2.7µM*
COc1ccc(/C=N\NC(=O)c2cccc([N+](=O)[O-])c2)cc1Cn1cc([N+](=O)[O-])cn1	-4%	-2%	-10%	·	15µM*	0%
O=C(CSc1nc(=O)[nH]c2c1CCCC2)Nc1ccccc1C(F)(F)F	·	·	·	·	·	-1%
COc1ccc(/C=N/Nc2nc(-c3ccc(C)cc3)c(NC(C)=O)s2)cc1OC	-3%	-2%	?	·	?	3µM*
CCCCn1c(SCC(=O)Nc2cc(NC(=O)c3ccco3)ccc2C)nc2ccccc2c1=O	-4%	-4%	-4%	-19%	16µM*	-1%
Cc1ccc2c(CC(=O)N(Cc3ccc(Cl)cc3)Cc3ccco3)coc2c1	·	·	·	11%	·	-17%
COc1cc(/C=C2\CCC(C3CCCC3)C2=O)ccc1OC(C)C (centres undefined)	0%[1.84 µM]	-5%	17%	·	?	15µM*
Cc1ccc(C(=O)OCc2nc3ccccc3s2)o1	?	1%	?	·	?	15µM*
COC(=O)c1[nH]c2ccccc2c1NC(=O)CN1CCC(C(N)=O)(N2CCCCC2)CC1	-2%	-1%	-2%	?	6.5µM*	1%
S=c1[nH]nc(-c2c[nH]c3ccccc23)o1	-5%[1.84 µM]	0%	4%	·	-1%	?
CCC(Sc1ncc(S(=O)(=O)c2ccc(C)cc2)c(=O)[nH]1)C(=O)Nc1cc(C)ccc1C (centres undefined)	·	·	·	-5%	·	?
COc1ccc(Cn2c3nc4ccccc4nc3c3c(=O)n(Cc4ccco4)cnc32)cc1	0%	1%	-5%	12%	?	-16%
OCCNc1ncnc2nc[nH]c12	·	·	·	-8%[9.22 µM]	·	·
COc1cccc(/C=N/Nc2ncnc3scc(-c4ccccc4)c23)c1O	-26%	-9%	-3%	-75%	7.3µM*	21µM*

High-throughput results from PubChem.
